Measured values: PubChem BioAssay (Tox21)
Results filed as inconclusive are left out. Values without a mark were called inactive. Calls come from the whole dose curve.

Biological target: Retinoic acid receptor RXR-alpha (Homo sapiens) (UniProt P19793)
Assay: qHTS assay to identify small molecule agonists of the RXR signaling pathway (AID 1159527); note: nearly all actives have a fitted effect of over 35% in size
Settings: HEK293T RXRa-UAS-bla, beta-lactamase ratio, 16 h; series mostly up to 76.8 µM; activation: at the top concentration
Method in brief: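 Read-out: beta-lactamase FRET ratio (405 nm excitation, 460 and 530 nm emission) after 2 hr substrate loading at room temperature. Cells were RXR-alpha-UAS-bla HEK 293T treated with compounds for 16 hr in 2% charcoal-stripped FBS medium.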
% is set by controls: 0 for no effect and ±100 for the full control effect.

Sequence of Retinoic acid receptor RXR-alpha (Homo sapiens) (P19793 whole entry, looked up): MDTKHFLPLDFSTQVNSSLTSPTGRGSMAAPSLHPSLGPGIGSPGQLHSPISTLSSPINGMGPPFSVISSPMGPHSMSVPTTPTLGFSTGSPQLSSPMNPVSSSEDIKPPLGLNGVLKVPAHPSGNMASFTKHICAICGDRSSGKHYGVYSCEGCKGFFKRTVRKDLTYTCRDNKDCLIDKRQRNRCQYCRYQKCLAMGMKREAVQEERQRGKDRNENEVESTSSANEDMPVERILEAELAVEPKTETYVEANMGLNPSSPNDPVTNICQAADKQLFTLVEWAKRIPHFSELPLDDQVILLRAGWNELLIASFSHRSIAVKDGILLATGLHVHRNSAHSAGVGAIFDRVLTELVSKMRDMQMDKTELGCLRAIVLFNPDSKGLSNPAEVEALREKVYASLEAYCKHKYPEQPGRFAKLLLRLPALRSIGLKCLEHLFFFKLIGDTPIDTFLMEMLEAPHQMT

Q: Which “activation” value does the source give for `NC(=O)c1cc([N+](=O)[O-])cc([N+](=O)[O-])c1` here?
A: 9.1% [at 35.3 µM]

Q: `O=NN1CCCCC1` was tested. Which “activation” value did it give?
A: 13.3%

Q: For `CCCCc1ccc(O)cc1`, which “activation” value is on record?
A: -3.72%

Q: Which “activation” value does the source give for `Clc1ccccc1N1CCNCC1` here?
A: 2.2% [at 35.3 µM]

Q: How did the “activation” value turn out when `CC(CC(C#N)(c1ccccc1)c1ccccc1)N(C)C` (centres undefined) was run?
A: -17.9%

Q: With `CC(Cl)(Cl)[N+](=O)[O-]` as the compound, how does the “activation” value read?
A: 0.925%

Q: Which “activation” value does the source give for `OCCBr` here?
A: -15.7%

Q: Which “activation” value does the source give for `OC(Cn1cncn1)(c1ccc(F)cc1)c1ccccc1F` (centres undefined) here?
A: 8.64%

Q: Which “activation” value does the source give for `N#CC(Cl)(Cl)Cl` here?
A: -11.7%

Q: With `N#Cc1c(Cl)cccc1Cl` as the compound, how does the “activation” value read?
A: 8.27%

Q: Which “activation” value does the source give for `COP(N)(=S)Oc1ccccc1C(=O)OC(C)C` (centres undefined) here?
A: -0.0347%

Q: With `CC1CCC(=O)O1` (centres undefined) as the compound, how does the “activation” value read?
A: 4.78%

Q: Which “activation” value does the source give for `CNC(=O)Oc1c(C(C)(C)C)cc(C)cc1C(C)(C)C` here?
A: 10.7%

Q: `C[N+](C)=CCl` was tested. Which “activation” value did it give?
A: 11.2%

Q: Which “activation” value does the source give for `CCOC(=O)C(c1c(O)c2ccccc2oc1=O)c1c(O)c2ccccc2oc1=O` here?
A: 7.95% [at 35.3 µM]

Q: How did the “activation” value turn out when `COCC(=O)N(c1c(C)cccc1C)N1CCOC1=O` was run?
A: -1.57%

Q: `Cc1ncc2n1-c1ccc(Cl)cc1C(c1ccccc1F)=NC2` was tested. Which “activation” value did it give?
A: -5.67% [at 35.3 µM]

Q: With `C#C[C@]1(O)C=C[C@H]2[C@@H]3CCC4=CC(=O)CC[C@@H]4[C@H]3CC[C@@]21CC` as the compound, how does the “activation” value read?
A: -14.1% [at 35.3 µM]

Q: `C[C@@H]1CN(C2CCC(C#N)(c3ccc(F)cc3)CC2)CC[C@]1(C(=O)O)c1ccccc1` (some centres undefined) was tested. Which “activation” value did it give?
A: 1.23% [at 35.3 µM]

Q: `C[C@]12CC[C@H]3[C@@H](CC=C4C[C@@H](O)CC[C@@]43C)[C@@H]1CC[C@@H]2O` was tested. Which “activation” value did it give?
A: 8.23% [at 35.3 µM]

Q: How did the “activation” value turn out when `O=C(Oc1ccc(Br)cc1)N1CCN2CCC1CC2` was run?
A: -6.11%

Q: `CN/C(=N\[N+](=O)[O-])NCC1CCOC1` (centres undefined) was tested. Which “activation” value did it give?
A: 2.58%

Q: Which “activation” value does the source give for `COC(=O)C1=CCCN(C)C1` here?
A: 7.85% [at 35.3 µM]

Q: Which “activation” value does the source give for `CCC(C)n1c(=O)[nH]c(C)c(Br)c1=O` (centres undefined) here?
A: -3.22%
